From PubChem BioAssay (NCI) come the findings set out here.

SMILES strings stand for the structures. This is part of a sample that, as a whole, favours compounds with a hit. Of some 83,000 tested, about 20% had one in any assay.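 Single-dose data. Exposure time 48 hours. Values below 10 considered active.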 Unmarked numbers belong to inactive results. Calls of active or inactive are those of the source.

Holding throughout (test): NCI-60 one-dose screen, 48 h (100 = growth as untreated, 0 = no growth, -100 = all killed)
Holding throughout (settings): 10 µM unless noted

The test system of assay [1] is SK-MEL-2 melanoma.
Assay [2] relates to SN12C renal.
Assay [3] deals with UO-31 renal.
Assay [4] has as its system TK-10 renal.
Assay [5] deals with ACHN renal.
The test system of assay [6] is A498 renal.
The subject of assay [7] is MOLT-4 leukemia.
In assay [8] the test system is CCRF-CEM leukemia.
Assay [9] relates to CAKI-1 renal.
Assay [10] deals with EKVX NSCLC.

As for `CCc1ccc(-c2ccc(NC3CCCCCC3)nn2)cc1S(N)(=O)=O`, the growth in [1] was 99.3%; in [2], 101%; in assay [3], 102%; in [4], 93.4%; in assay [5], 96.1%; in assay [6] it was 107%. Besides, the growth in assay [7] was 91.7%.
With `CCOC(=O)c1sc2nc(-c3cc4ccccc4o3)cc(-c3ccc(Cl)cc3)c2c1N`, the growth was 83.8% in assay [1]; 82.4% in [2]; 87.2% in assay [3]; 145% in assay [4]; 80.9% in [5]; 98.2% in assay [6]. For the same compound, the growth is 84% in assay [8] and 99.3% in assay [7].
Consider `CCCCCCCCCCCCCCC(C(=O)OCC)C(=O)OCC`, for which the growth in assay [1] was 112%; in assay [2], 101%; in assay [3] it was 93%; in [4], 117%; in assay [5], 98.3%; in assay [9], 90.8%. Also, the growth is 105% in assay [6] and 109% in assay [7].
For `COc1ccc(NC(=O)C2c3ccccc3C(=O)N(CC(C)C)C2c2cccs2)cc1` (stereo not given), the growth was 102% in assay [1]; 92.1% in assay [2]; 108% in assay [3]; 97.8% in assay [4]; 97.3% in assay [5]; 92.2% in assay [9]. The results for the growth in assay [6], in assay [8] and in assay [7] were 86.7%, 92.7% and 98.6%, respectively.
Take `NC(=O)Nc1ccc2ncnc(Nc3cccc(O)c3)c2c1`: the growth in assay [10] was 82.6%; in assay [2], 94.9%; in assay [3], 80.1%; in assay [4], 103%; in [5], 103%; in [9] it was 84.8%. Besides, the growth was 77.4% in [6], 108% in assay [8] and 98.8% in assay [7].
Consider `O=C(C=P(c1ccccc1)(c1ccccc1)c1ccccc1)CCl`, for which the growth is -47.4% (active) in [1]; -19.3% (active) in assay [2]; -95.4% (active) in assay [3]; -46.2% (active) in assay [4]; -35.8% (active) in [6]; -3.6% (active) in [8]. For the same compound, in [7], the growth is -35.8% (active).
On to `COc1cc2c(cc1OC)C(=O)OC2`, for which the growth in [10] is 108%; in [2] it was 99.8%; in [3], 101%; in assay [4] it was 123%; in assay [5], 103%; in [9], 55.6%. Moreover, the figures for the growth in assay [8] and in [7] were 124% and 104%, respectively.
Turning to `ClCc1cccc(CSc2ncnc3c2ncn3Cc2cccc(CCl)c2)c1`, the growth in assay [10] is 92.9%; in assay [2] it was 2.77% (active); in assay [3], 40.6%; in assay [4], 48.4%; in [5] it was 70.1%; in assay [9], 96.4%. Besides, the growth in assay [6] was 76.2%; in [8] it was 3.41% (active); in assay [7], 5.6% (active).
As for `Cc1cc2nc3c(=O)[nH]c(=O)nc-3n(CC=O)c2cc1C`, the growth in assay [10] is 95.6%; in assay [2], 97.7%; in assay [3] it was 106%; in assay [4], 111%; in assay [5], 105%; in assay [9], 64.8%. Further, the growth in [6] is 116%; in [8], 160%; in assay [7], 109%.
Consider `CC1=NN(c2cccc(S(N)(=O)=O)c2)C(=O)C1`, for which the growth was 91.2% in assay [10]; 90.9% in assay [2]; 77.1% in assay [3]; 97.8% in [4]; 99.6% in assay [5]; 51% in assay [9]. In addition, the growth in assay [6] is 88.6%; in assay [8] it was 79.6%; in assay [7] it was 99.7%.
For the compound `CCCCCc1c(C)[nH]c(/C=C2\N=C(c3ccc[nH]3)C=C2CC)c1C`, the growth in assay [10] was -90.3% (active); in assay [2] it was -89.9% (active); in assay [3], -85.8% (active); in assay [4] it was -88.9% (active); in assay [5] it was -94.7% (active); in assay [9], -82.1% (active). Moreover, the values for the growth in [6], in assay [8] and in assay [7] were -90.8% (active), -58.3% (active) and -58.8% (active), respectively.
Take `O=C1OCC2=C1C(c1ccc(Cl)c(Cl)c1)c1cc3c(cc1N2CCO)CCC3` (stereo not given): the growth is 40.2% in assay [10]; 31.4% in assay [2]; 26.3% in assay [3]; 50.7% in assay [4]; 32.8% in [5]; 35.7% in [9]. The growth was -0.897% (active) in assay [6], 10.6% in [8] and 18.9% in [7].
Turning to `CCOC(=O)c1ccc(NC(=O)NC2=NCCS2)cc1`, the growth is 76.6% in assay [1]; 45.4% in [2]; 97.5% in assay [4]; 78.9% in assay [5]; 35.3% in [9]; -7.64% (active) in [6]. Further, the results for the growth in assay [8] and in assay [7] were 7.22% (active) and 19.7%, respectively.
Regarding `COc1cc(Nc2ccnc3ccc(Br)cc23)cc(OC)c1OC`, the growth in assay [10] is 53.4%; in assay [2] it was 41.5%; in assay [3], 40.2%; in [4] it was 56.8%; in [5] it was 37.6%; in [9], 31.9%. Also, the growth is -7.03% (active) in [6], 32.8% in assay [8] and 32.1% in [7].
For `C=C1NC(=O)C(C(C)CC)NC(=O)C2CSCC(NC(=O)CCC(=O)O)C(=O)NC(Cc3ccccc3)C(=O)NC(C)C(=O)NC(CC(C)CC)C(=O)NC(C(=O)NC(Cc3ccccc3)C(=O)N3CCCC3C(=O)N2)C(C)OC(=O)C(CO)NC(=O)C(C(O)COC)N(C)C(=O)C(C(C)C)NC(=O)C(CC(C)CC)NC1=O` (stereo not given), the growth was 30.4% [6 µM] in assay [10]; 31.4% [6 µM] in assay [2]; 57.4% [6 µM] in [3]; 60.2% [6 µM] in assay [4]; 37.4% [6 µM] in assay [5]; 33.1% [6 µM] in assay [9]. The growth in assay [6] was -11.8% [6 µM] (active); in assay [8], 18.6% [6 µM]; in assay [7], 16.9% [6 µM].
Take `O=NN(CC(=O)NNc1ccccc1)CC(=O)NNc1ccccc1`: the growth in assay [1] is 77.7%; in assay [2] it was 87%; in assay [3] it was 22%; in assay [4], 84.3%; in [9], 36%; in assay [6], 107%. Further, the growth in [8] is 30.7%; in [7], 42.2%.
For the compound `COc1cccc(NC(=O)[C@H](C(C)C)n2c(=O)[nH]c3ccccc3c2=O)c1`, the growth in assay [1] was 101%; in [2] it was 105%; in assay [4], 105%; in assay [9] it was 97.6%; in assay [6] it was 114%; in assay [8] it was 94.8%. Moreover, the growth in assay [7] was 96.8%.
In the case of `CCOc1cccc(/C=N/NC(=O)Cc2ccc(Nc3ccnc(C(F)(F)F)c3)cc2)c1O`, the growth is 20.4% in assay [10]; 43% in assay [2]; 3.59% (active) in [3]; 47.1% in [4]; 6.94% (active) in [5]; 36.8% in [9]. Also, the growth is 91.9% in assay [6], -21.7% (active) in assay [8] and 40.6% in [7].
As to `O=c1cc(-c2ccc3c(c2)OCCO3)oc2cc(Cl)ccc12`, the growth in [10] was 28.1%; in [2] it was 26%; in [3], -72.2% (active); in assay [4], -78.2% (active); in assay [5], -70.1% (active); in assay [9], 4.01% (active). The growth in assay [6] is 8.97% (active); in [8], 97%; in assay [7] it was 101%.
For the compound `COc1ccc(C2C3=C(COC3=O)N(CCO)c3cc(OC)c(OC)cc32)cc1` (stereo not given), the growth in [10] is 86.2%; in [2], 102%; in [3], 90.8%; in assay [4], 93.4%; in assay [5] it was 99.8%; in assay [9] it was 108%. Also, the figures for the growth in assay [6], in assay [8] and in assay [7] were 103%, 95.8% and 88.2%, respectively.
For the compound `CCCCCCCCCCCCCC[N+](C)(C)CCCCCCCCCCCCCC`, the growth in [1] was 67.6%; in assay [2] it was 67.6%; in [3] it was 78%; in assay [4], 48.3%; in assay [9], 51.6%; in assay [6], 102%. Moreover, in assay [7], the growth is 51.2%.
In the case of `O=C(Oc1c(Cl)c(Cl)c(Cl)c(Cl)c1Cl)C1CCCN1C(=O)OCc1ccccc1` (stereo not given), the growth in [1] was 69.9%; in [2], 60%; in assay [4], 67.3%; in assay [9], 90.4%; in assay [6], 12.3%; in assay [8], 10.8%. Moreover, in assay [7], the growth was 15.5%.
For the compound `O=C1OCC2=C1C(c1cccc(Br)c1)c1cc3c(cc1N2CCO)OCCO3` (stereo not given), the growth in assay [10] is 44.1%; in assay [2] it was 26.7%; in assay [3], 18.1%; in assay [4] it was 62.7%; in assay [5], 33.8%; in assay [9], 15%. For the same compound, the growth in [6] is -11% (active); in assay [8], 9.31% (active); in assay [7] it was 20.5%.
Regarding `Nc1cc2nc3ccccc3oc-2cc1=O`, the growth was 61% in [10]; -48.8% (active) in assay [2]; -40.2% (active) in [3]; 173% in [4]; 53.3% in [5]; -7.02% (active) in assay [6]. Moreover, the growth in [8] was 94%.
As to `CCc1ccc2c(c1)N(CCO)C1=C(C(=O)OC1)C2c1cccc(Cl)c1` (stereo not given), the growth in assay [10] was 43%; in assay [2], 38.7%; in assay [3], 34.9%; in [4], 49.9%; in assay [5] it was 42%; in [9], 27.6%. In addition, the growth in assay [6] is -1.08% (active); in assay [8] it was 10.5%; in [7], 17.6%.
Consider `C[C@@H]1C[C@H](N)C[C@H](c2ccncc2NC(=O)c2ccc(F)c(-c3c(F)cccc3F)n2)C1`, for which the growth in assay [10] was 74.9%; in assay [2], 58.2%; in [3] it was 25.3%; in [4], 67.6%; in [5] it was 60.5%; in assay [9] it was 27.7%. In addition, the growth was 35.9% in assay [6] and 9.29% (active) in assay [7].
Take `CCOc1cccc(/C=N/NC(=O)c2ccc(Nc3ccnc(C(F)(F)F)c3)cc2)c1O`: the growth is 15.2% in [10]; 40.7% in assay [2]; -11% (active) in [3]; 28.4% in assay [4]; 3.84% (active) in assay [5]; 13.8% in assay [9]. The growth is -2.13% (active) in assay [6], -30.8% (active) in assay [8] and 31.2% in assay [7].
